# Results: the supplement of paper PMC11732987, “Enantioselective OTUD7B fragment discovery through chemoproteomics screening and high-throughput optimisation” (Communications Chemistry, 2025)
# Unmarked numbers belong to inactive results.
# Columns and labels:
# Test in all cases: log2 ratio of Biotin-Ahx-Ub-VS probe labelling (fragment/DMSO); higher = less target engagement (more negative = stronger competition), active = hit call of the paper (q ≤ 0.05, log2 ratio ≤ -1)
# Conditions in all cases: compound concentration: 200 uM; treatment time: 3 h
# [1] = molecular target: T1, USP19 (UniProt O94966)
# T1 sequence (whole entry): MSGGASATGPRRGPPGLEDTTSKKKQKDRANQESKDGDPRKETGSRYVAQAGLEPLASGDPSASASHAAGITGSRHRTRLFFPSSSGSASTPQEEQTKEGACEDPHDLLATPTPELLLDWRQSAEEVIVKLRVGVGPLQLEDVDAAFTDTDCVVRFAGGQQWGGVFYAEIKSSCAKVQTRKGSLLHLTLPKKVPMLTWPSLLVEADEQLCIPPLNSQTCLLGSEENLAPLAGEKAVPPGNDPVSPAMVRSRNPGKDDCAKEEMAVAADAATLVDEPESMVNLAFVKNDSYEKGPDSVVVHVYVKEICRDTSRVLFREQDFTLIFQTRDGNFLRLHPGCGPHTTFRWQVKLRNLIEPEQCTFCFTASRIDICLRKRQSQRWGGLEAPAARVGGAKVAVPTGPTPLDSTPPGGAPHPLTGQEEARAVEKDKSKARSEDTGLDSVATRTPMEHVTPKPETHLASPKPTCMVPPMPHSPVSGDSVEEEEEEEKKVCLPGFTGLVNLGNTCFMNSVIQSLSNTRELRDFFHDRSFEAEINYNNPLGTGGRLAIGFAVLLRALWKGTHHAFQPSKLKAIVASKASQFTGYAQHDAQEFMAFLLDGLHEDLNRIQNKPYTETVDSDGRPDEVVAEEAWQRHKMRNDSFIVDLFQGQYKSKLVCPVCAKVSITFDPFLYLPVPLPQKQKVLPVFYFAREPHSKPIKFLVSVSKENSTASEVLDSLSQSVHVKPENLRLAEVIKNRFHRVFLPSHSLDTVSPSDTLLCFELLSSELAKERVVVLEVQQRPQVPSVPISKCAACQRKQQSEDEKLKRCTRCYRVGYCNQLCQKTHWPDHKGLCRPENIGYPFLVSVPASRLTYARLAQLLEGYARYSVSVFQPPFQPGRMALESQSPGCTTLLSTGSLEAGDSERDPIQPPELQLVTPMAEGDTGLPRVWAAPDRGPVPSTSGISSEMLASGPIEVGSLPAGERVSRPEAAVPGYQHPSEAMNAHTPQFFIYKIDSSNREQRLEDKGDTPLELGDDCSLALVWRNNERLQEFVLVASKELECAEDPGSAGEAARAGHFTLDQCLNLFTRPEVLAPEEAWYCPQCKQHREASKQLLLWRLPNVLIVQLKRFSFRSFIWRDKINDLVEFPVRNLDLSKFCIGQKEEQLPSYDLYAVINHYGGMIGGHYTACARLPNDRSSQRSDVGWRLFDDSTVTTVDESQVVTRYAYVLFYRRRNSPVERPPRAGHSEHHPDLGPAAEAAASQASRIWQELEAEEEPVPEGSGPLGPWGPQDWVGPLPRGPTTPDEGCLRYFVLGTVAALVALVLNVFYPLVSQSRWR
# Procedure, shortened: (§1)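 HEK293T lysate, 495 µg per sample in Tris/CHAPS/IGEPAL buffer with protease inhibitors, was treated in triplicate with fragment at 200 µM or vehicle for 3 h and then with Biotin-Ahx-Ub-VS at 0.5 µM final for 1 h. Labelled DUBs were NeutrAvidin-enriched, digested with LysC and trypsin, and run by diaPASEF LC-MS/MS. Spectronaut label-free quantities were global-median-normalised, and values are average log2 fragment/vehicle ratios by unpaired t-test on proteins with ≥2 unique peptides.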
# [2] = molecular target: T2, USP22 (UniProt Q9UPT9)
# T2 sequence (whole entry): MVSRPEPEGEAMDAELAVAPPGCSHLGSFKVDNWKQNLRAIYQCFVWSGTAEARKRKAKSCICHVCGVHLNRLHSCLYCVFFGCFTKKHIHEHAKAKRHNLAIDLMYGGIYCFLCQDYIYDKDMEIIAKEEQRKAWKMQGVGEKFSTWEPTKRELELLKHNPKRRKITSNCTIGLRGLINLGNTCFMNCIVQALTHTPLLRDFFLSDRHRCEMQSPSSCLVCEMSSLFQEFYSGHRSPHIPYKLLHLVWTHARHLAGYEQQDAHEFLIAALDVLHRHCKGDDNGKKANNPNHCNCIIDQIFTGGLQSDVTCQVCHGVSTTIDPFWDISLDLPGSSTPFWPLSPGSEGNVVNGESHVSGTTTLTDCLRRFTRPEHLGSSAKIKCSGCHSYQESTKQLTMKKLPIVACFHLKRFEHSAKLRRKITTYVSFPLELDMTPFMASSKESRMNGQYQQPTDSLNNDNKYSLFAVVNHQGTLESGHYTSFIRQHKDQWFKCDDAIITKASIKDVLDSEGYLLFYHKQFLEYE
# Procedure, shortened: as §1
# [3] = molecular target: USP24 (UniProt Q9UPU5)
# Chain of USP24 (Q9UPU5 whole entry): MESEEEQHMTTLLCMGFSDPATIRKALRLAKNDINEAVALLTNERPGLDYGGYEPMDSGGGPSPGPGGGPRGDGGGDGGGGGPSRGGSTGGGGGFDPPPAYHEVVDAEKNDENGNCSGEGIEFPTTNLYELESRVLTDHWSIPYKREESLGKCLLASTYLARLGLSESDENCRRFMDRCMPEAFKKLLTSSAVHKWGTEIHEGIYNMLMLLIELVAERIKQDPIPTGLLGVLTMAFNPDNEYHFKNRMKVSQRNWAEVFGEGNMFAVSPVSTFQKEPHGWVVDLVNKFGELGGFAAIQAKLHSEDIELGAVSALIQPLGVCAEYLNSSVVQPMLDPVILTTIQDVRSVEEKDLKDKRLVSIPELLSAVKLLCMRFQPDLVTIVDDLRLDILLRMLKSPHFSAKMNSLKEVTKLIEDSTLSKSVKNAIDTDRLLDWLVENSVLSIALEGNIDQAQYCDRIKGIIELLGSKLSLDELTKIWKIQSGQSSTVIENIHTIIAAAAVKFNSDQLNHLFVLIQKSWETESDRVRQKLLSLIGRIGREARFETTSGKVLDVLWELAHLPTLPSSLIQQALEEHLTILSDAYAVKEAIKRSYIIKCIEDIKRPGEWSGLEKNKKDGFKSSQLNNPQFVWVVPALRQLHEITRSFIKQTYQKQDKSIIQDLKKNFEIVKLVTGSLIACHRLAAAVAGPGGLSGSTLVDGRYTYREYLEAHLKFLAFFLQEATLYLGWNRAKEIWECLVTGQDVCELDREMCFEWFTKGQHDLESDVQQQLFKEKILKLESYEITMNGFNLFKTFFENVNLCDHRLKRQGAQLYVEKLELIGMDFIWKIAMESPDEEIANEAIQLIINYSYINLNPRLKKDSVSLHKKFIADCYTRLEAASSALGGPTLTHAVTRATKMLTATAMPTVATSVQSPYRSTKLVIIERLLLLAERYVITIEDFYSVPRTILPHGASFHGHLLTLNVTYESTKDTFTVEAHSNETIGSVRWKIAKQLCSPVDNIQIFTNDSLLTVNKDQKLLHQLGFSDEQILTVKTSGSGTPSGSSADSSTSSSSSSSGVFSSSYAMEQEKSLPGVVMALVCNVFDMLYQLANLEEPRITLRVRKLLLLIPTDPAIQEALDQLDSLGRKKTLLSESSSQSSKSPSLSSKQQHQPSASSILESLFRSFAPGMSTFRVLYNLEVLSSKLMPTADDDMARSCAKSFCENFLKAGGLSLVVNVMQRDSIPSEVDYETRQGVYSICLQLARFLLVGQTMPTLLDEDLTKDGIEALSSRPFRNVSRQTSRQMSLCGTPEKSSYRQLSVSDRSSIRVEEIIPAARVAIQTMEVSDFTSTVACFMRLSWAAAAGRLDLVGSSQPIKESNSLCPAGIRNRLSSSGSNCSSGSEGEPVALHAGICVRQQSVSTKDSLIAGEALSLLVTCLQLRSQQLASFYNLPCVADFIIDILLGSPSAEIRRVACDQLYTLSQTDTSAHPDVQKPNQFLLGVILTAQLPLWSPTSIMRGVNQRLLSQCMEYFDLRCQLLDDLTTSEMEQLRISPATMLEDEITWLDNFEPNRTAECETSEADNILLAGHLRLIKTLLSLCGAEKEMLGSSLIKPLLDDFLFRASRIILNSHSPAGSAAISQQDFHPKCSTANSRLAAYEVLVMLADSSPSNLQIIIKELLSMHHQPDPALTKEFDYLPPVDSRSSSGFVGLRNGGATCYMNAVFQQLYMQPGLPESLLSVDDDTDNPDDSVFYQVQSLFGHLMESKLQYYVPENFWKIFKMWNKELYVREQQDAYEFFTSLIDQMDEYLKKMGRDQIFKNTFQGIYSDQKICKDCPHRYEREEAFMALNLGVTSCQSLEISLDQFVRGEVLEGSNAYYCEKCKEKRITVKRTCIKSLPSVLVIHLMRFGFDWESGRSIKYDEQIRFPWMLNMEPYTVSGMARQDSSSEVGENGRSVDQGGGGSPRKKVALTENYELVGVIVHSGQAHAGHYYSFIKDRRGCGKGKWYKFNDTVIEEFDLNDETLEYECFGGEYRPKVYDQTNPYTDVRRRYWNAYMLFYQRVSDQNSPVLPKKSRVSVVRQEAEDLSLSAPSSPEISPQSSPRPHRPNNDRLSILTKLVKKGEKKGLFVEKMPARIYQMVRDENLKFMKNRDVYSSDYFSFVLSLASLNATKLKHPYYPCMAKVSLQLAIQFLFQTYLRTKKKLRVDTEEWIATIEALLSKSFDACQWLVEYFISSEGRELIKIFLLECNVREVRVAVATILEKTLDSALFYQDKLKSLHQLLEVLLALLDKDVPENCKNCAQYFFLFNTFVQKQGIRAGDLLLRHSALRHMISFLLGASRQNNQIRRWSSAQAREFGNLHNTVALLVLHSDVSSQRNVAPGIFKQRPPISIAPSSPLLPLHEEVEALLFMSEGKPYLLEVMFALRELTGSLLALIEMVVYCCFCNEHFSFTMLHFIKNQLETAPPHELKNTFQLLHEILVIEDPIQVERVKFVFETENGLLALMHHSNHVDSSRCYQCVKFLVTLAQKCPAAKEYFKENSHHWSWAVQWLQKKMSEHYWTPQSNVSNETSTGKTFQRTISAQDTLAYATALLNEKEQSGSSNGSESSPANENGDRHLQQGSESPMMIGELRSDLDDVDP
# Procedure, shortened: as §1
# [4] = molecular target: T3, USP25 (UniProt Q9UHP3)
# T3 sequence (whole entry): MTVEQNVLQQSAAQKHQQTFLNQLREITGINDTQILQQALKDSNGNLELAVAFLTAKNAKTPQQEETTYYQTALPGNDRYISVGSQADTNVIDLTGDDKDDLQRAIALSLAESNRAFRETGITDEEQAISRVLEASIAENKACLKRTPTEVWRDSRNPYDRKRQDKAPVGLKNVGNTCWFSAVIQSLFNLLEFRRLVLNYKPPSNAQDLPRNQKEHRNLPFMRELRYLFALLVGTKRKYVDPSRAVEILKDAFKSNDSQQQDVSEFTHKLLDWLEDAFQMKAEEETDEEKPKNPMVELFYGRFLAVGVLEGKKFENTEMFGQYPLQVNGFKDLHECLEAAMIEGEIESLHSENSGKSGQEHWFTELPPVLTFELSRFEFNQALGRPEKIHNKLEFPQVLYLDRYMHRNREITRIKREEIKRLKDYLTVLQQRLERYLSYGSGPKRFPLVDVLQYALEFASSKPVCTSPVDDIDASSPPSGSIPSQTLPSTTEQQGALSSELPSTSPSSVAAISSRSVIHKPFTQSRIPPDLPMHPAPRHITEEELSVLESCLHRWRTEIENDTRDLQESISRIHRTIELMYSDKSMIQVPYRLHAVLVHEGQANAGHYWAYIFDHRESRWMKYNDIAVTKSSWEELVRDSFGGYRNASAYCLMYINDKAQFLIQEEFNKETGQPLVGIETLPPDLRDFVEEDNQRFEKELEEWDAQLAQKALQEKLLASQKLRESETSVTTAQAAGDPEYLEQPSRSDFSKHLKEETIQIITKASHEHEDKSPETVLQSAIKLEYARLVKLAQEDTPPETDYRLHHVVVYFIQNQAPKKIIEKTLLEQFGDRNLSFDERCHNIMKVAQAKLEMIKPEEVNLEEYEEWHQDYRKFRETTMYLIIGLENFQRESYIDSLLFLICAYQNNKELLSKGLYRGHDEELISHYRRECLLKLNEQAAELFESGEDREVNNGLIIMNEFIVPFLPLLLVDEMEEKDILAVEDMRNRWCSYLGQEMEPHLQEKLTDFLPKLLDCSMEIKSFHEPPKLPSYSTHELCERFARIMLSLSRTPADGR
# Procedure, shortened: as §1
# [5] = molecular target: T4, USP28 (UniProt Q96RU2)
# T4 sequence (whole entry): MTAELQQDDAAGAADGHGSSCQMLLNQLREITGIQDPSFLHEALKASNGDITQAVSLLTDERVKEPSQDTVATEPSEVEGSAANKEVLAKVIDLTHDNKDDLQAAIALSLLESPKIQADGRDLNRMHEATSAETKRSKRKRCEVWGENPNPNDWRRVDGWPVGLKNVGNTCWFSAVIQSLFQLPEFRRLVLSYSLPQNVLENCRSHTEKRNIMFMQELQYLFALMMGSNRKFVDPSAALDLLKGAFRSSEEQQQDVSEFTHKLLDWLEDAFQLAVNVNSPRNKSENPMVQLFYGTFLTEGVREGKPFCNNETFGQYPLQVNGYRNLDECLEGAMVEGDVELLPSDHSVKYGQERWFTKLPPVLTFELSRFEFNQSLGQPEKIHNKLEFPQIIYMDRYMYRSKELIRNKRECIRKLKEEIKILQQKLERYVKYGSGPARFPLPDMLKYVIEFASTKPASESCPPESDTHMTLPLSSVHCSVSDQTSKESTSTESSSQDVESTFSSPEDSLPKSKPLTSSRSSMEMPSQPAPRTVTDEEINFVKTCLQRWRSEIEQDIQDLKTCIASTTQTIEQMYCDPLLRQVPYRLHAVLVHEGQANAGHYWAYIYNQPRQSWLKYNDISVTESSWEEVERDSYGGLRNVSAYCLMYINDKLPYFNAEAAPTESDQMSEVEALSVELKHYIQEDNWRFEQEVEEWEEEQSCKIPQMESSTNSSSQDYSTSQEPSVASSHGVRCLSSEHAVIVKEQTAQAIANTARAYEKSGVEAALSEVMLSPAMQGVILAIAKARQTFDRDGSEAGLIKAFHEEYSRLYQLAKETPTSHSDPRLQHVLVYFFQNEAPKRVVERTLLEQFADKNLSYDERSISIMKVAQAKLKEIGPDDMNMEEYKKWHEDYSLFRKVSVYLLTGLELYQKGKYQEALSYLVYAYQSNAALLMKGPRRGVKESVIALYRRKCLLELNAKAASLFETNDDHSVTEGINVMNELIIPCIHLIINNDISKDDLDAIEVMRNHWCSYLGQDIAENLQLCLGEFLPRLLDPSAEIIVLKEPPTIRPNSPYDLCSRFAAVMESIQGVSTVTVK
# Procedure, shortened: as §1
structure (smiles),measurement,setting,value
O=C(CCl)N1CCOC(CCc2ccccc2)C1 (stereo not given),log2 ratio of Biotin-Ahx-Ub-VS probe labelling,[1],-0.687
same,log2 ratio of Biotin-Ahx-Ub-VS probe labelling,[2],-0.0816
same,log2 ratio of Biotin-Ahx-Ub-VS probe labelling,[3],-1.37 (active)
same,log2 ratio of Biotin-Ahx-Ub-VS probe labelling,[4],-0.497
same,log2 ratio of Biotin-Ahx-Ub-VS probe labelling,[5],-0.802
